# Screening results (PubChem BioAssay)
# Pf Dd2 growth: qHTS Primary assay for Inhibitors of Plasmodium falciparum Dd2 growth in vitro; P. falciparum Dd2 growth, SYBR Green, 72 h; Potency, µM (series often up to 28.9 µM), usual class: inhibitors; 120,000 tested, 4.3% active; AID 1347417, 2020; active = well fitted inhibition curve with a large enough effect; note: nearly all actives have a fitted effect of over 65% in size
#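 Readout: SYBR Green fluorescence, 485 nm excitation, 535 nm emission, after ~16 h lysis at 37C. Before that, Dd2-infected red cells (2.5% hematocrit) grew 72 h with compound, 29 uM top final concentration.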
# Hits are given with their value; i = inactive. Many of the other results were omitted from the sample, so hits are more common in it than they were.
SMILES,Pf Dd2 growth
Cc1cccc(OCc2ccc(-c3nc(C#N)c(NCc4cccnc4)o3)o2)c1,7.94µM
COC(=O)c1ccc2nc(C[C@@H]3C[C@@H](C(C)C)[C@H](CNS(=O)(=O)c4ccccc4)C=C3C)[nH]c2c1,10µM
COc1ccc(NC(=O)Cn2c(=O)n(-c3ccccc3)c(=O)c3c4c(sc32)CCCC4)c(OC)c1,i
CCc1ccc(S(=O)(=O)N2CCC(n3cnnc3CCOC)CC2)cc1,i
CCCNC(=O)C(NC(=O)c1ccccc1C)C1CCN(C(=O)C2CCCC2)CC1 (stereo not drawn),i
COc1ccc(C(=O)NCC2c3cc(OC)c(OC)cc3CCN2C(=O)Nc2ccccc2F)cc1 (stereo not drawn),i
O=C(c1nc(-c2ccc(Cl)cc2)c2ccccn12)N1CCCC1,11µM
CC1=C[C@@H](CNC(=O)C2CCCCC2)[C@H](C(C)C)C[C@H]1CC(=O)N1CCN(c2ccccn2)CC1,10µM
c1cc(CN2CCC(Oc3nccnc3N3CCOCC3)C2)ccn1 (stereo not drawn),i
COCCn1cc(CN(C)CCc2c(C)noc2C)ccc1=O,i
COc1ccc(OCC(=O)Nc2ccc(-c3nc4cc(Cl)ccc4o3)cc2)cc1,i
CN1C[C@@H](NC(=O)C2CCCCC2)C[C@H]1c1nc(-c2ccc(F)cc2)no1,i
COCCNc1ncnc2onc(-c3ccc(F)cc3)c12,i
COC(=O)N1CCn2cc(C(=O)NCc3ccc(Cl)nc3)nc2C1,i
CCOc1ccc(-c2nnc(SCC(=O)Nc3ccc(C)cc3C)o2)cc1,i
COc1cccc(-c2cc(-c3cn[nH]c3)c3cncn3c2)c1,i
O[C@@H]1CN(CC2CCNCC2)CC[C@H]1c1ccc2ccccc2c1,11µM
COc1ccc(N2C(=O)CSC23CCN(C(=O)Nc2ccc(F)cc2F)CC3)cc1,i
O=C(O)C(Cc1ccco1)n1cc(-c2nccs2)nn1 (stereo not drawn),i
CC(C)NC(=O)c1nc(-c2cc(Cl)cc(Cl)c2)c2ccccn12,i
CC(C)CCNC(=O)c1ccc(N2CC3CC(C2)[C@H]2CCCC(=O)N2C3)nc1 (stereo partly drawn),i
CC(=O)N1C[C@@H](NC(=O)Nc2ccc(F)cc2F)C[C@H]1C(=O)N[C@H](Cc1c[nH]c2ccccc12)C(N)=O,i
Cc1cc(C)n(CCC(=O)N2C[C@@H](CO)[C@H](c3nc(C)no3)C2)n1,i
CC(=O)c1c(C)nn(CC(=O)N2CCN(c3ccnc(C)c3)CC2)c1C,i
CCCNC(=O)c1ccc2c(c1)N(Cc1cccc(C)c1)C(=O)c1ccccc1S2,i
SMILES,Pf Dd2 growth
O=S(=O)(c1cccs1)N1CCc2nc(C3CC3)nc(-c3ccc(Cl)cc3)c2C1,i
COCC(=O)NC1CCC12CCN(C(=O)c1cc3ccccc3[nH]1)CC2 (stereo not drawn),i
CCOc1ccc(-c2cc3nc(C4CCN(C(=O)OC(C)(C)C)CC4)c(C(=O)Nc4c(C)cccc4C)cn3n2)cc1,2.5µM
CNC(=O)CCC1CCCN(S(=O)(=O)c2cccc(F)c2)C1 (stereo not drawn),i
CCOC(=O)CCNC(=O)N1CCC(N2C(=O)C3(CCCC3)C2c2scnc2C)CC1 (stereo not drawn),i
CC(C)c1noc([C@@H]2C[C@H]3C(=O)NCCCCCCN(C(=O)CCC4CCCC4)[C@H]3C2)n1,i
CCC(O)c1nc2ccccc2n1Cc1cccc(Cl)c1 (stereo not drawn),i
Cn1ccc(NC(=O)C2(C)CN(Cc3ccccc3)Cc3ccc(N4CCOCC4)nc32)n1 (stereo not drawn),i
Cc1cc(C(=O)N2CCC3(CCNCC3)CC2)c2cccc(C)c2n1,i
COc1ccccc1CNC(=O)c1ccc2c(c1)N(Cc1cc(C)ccc1C)C(=O)c1ccccc1S2,2.5µM
COc1ccc([C@H]2C[C@@H](O)[C@@H](O)[C@@H]2NS(=O)(=O)c2cccc(C#N)c2)cc1,i
CCN1c2cc(C(=O)NCc3ccccc3C)ccc2C(=O)N2CCCCCC21 (stereo not drawn),6.3µM
O=C(O)CCn1ncc2cc(OCC3CCN(C(=O)Oc4ccccc4Cl)CC3)ccc21,i
CCc1cccc(C)c1NC(=O)Cn1c(N(C)Cc2ccccc2)nc(C)cc1=O,11.2µM
COc1ccccc1NC(=O)Cn1c(C)ccc(NS(=O)(=O)c2ccccc2)c1=O,1.4µM
CN1CCN(CC(N)C2CCCCC2)CC1 (stereo not drawn),i
COc1ccc(C(=O)N[C@@H]2CCC[C@@H]2C(=O)N2CCN(Cc3ccc(F)cc3)CC2)cc1,i
O=C(Cc1ccccc1)N1CCNc2cnc(Nc3ccccc3)nc2C1,i
O=C(Nc1cccc(-c2nc3ccccc3o2)c1)c1cc([N+](=O)[O-])ccc1N1CCOCC1,8.9µM
Cc1nn(C)c2nc(NCCC(=O)N3CCCC3)sc12,i
COc1ccc(-c2ccc3c(N)c(C(=O)Nc4ccc(C(F)(F)F)cc4)sc3n2)cc1OC,i
CCc1nc(-c2c3n(c(=O)n(CC(=O)Nc4cc(C)ccc4C)c2=O)CCCCC3)no1,i
O=C(NC1CCN(c2cc(-c3ccc(Cl)cc3)[nH]n2)C1)c1ccccc1Br (stereo not drawn),i
CCC(C)NC(=O)c1sc2nc(C)c(C(=O)Nc3ccc(Cl)cc3)c(-c3ccc(Br)cc3)c2c1N (stereo not drawn),i
CCc1cccc2c(C(CC(=O)N3CCCCC3)c3cccc(C)c3)c[nH]c12 (stereo not drawn),i
SMILES,Pf Dd2 growth
CC(=O)Nc1ccc(CN2CCn3c(nnc3-c3ccc(Cl)cc3)C2)cc1,i
COc1ccc(C(=O)NC2CCN(c3cnn(C)c(=O)c3)CC2)c(OC)c1,i
COc1ccc(-c2nc(C(C)C)nc3c2CN([S+](=O)([O-])c2cccs2)CC3)cc1,5µM
O=C(NCCCN1CCCCCC1)c1ccc2c(c1)sc1nc(-c3ccccc3)cn12,10µM
CCNC(=O)N(C1CC1)C1CCOC2(CCN(C(=O)Cc3cccc(F)c3)CC2)C1 (stereo not drawn),i
COc1ccccc1N1CCN(c2ncc3c(n2)CCN(Cc2ccccc2C)C3)CC1,i
O=C(NCCOc1ccccc1)c1cnc2n1CCN(Cc1ccncc1Cl)CC2,i
O=C(Nc1nc(-c2ccccc2)ns1)c1ccc(Cl)cc1,i
OCCn1cnc2cc(-c3n[nH]c(C4CCOC4)n3)ccc21 (stereo not drawn),i
CCOc1cc(=O)n2c(c1C(=O)N1CCN(C3CCCCC3)CC1)CCCCC2,i
Cc1sc2cc(C(=O)NC(C)C)[nH]c2c1CN1CCCCC1,i
O=C(NC1CCN(c2cc(-c3ccc(Cl)cc3)[nH]n2)C1)c1ccccc1F (stereo not drawn),i
CN1CC(=O)N(c2ccccc2F)Cc2c(NCc3cccc(C(F)(F)F)c3)ncnc21,i
